Among the test systems are EKVX NSCLC; SN12C renal; UO-31 renal; TK-10 renal; ACHN renal; CAKI-1 renal; A498 renal; CCRF-CEM leukemia; MOLT-4 leukemia; SR leukemia.
What all share (assay): NCI-60 one-dose screen, 48 h (100 = growth as untreated, 0 = no growth, -100 = all killed)
Conditions in all cases: 10 µM unless noted

About 83,000 compounds went through this panel and 20% of them were active in at least one assay; those are over-represented in the sample as a whole.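 Negative percent growth values reflect cell death: -40 means 40% of the cells present at the start died, and -100 means all died.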 Unmarked numbers belong to inactive results. Activity calls are given as the source filed them. The calls were made as follows: active = growth percent below 10; inactive = the rest.

As for `Cn1cc(-c2csc(-c3c[nH]c4ncccc34)n2)c2cc(F)cnc21`, the growth in the test on EKVX NSCLC is 51.9%; in the test with SN12C renal, 78.1%; in the test on UO-31 renal, 55.6%; in the test with TK-10 renal, 54.3%; in the test with ACHN renal it was 53.3%; with CAKI-1 renal, 45.1%. Further, the growth was 70.4% in the test with A498 renal, 66.1% in the test on CCRF-CEM leukemia and 80.5% in the test on MOLT-4 leukemia.

For the molecule `O=c1c(O)cccn1CCCNCCCN(CCCn1cccc(O)c1=O)CCCn1cccc(O)c1=O`, the growth was 93% in the test with EKVX NSCLC; 87% in the test on SN12C renal; 104% in the test with UO-31 renal; 108% in the test with TK-10 renal; 101% in the test with ACHN renal; 103% in the test with CAKI-1 renal. Also, the values for the growth with A498 renal, in the test with CCRF-CEM leukemia and in the test with MOLT-4 leukemia were 129%, 147% and 160%, respectively.

For the molecule `O=C1c2nsnc2C(=O)c2c(F)c(F)c(F)c(F)c21`, the growth in the test on EKVX NSCLC was -13.9% (active); in the test with SN12C renal, -94.8% (active); in the test on UO-31 renal, -86.9% (active); in the test with TK-10 renal it was -98.9% (active); in the test on ACHN renal, -97.3% (active); in the test on CAKI-1 renal, -75.9% (active). In addition, the growth was 10.1% with A498 renal, 6.36% (active) in the test with CCRF-CEM leukemia and -26.6% (active) with MOLT-4 leukemia.

As to `Clc1ccc(CCC(Cn2ccnc2)Sc2c(Cl)cccc2Cl)cc1` (stereo not drawn), the growth is 52.2% in the test with EKVX NSCLC; 55.6% in the test on SN12C renal; 30.5% with UO-31 renal; 52.4% in the test on TK-10 renal; 65.4% in the test on ACHN renal; 43.3% in the test on CAKI-1 renal. For the same molecule, the growth in the test with A498 renal was 73.7%; in the test with CCRF-CEM leukemia, 35.1%; in the test with MOLT-4 leukemia, 34.6%.

With `CC(C)(C)c1ccc(C(O)CCCN2CCC(C(O)(c3ccccc3)c3ccccc3)CC2)cc1` (stereo not drawn), the growth is 28.3% with EKVX NSCLC; 4.51% (active) with SN12C renal; -80.9% (active) in the test on UO-31 renal; -81.7% (active) in the test on TK-10 renal; -88.2% (active) with ACHN renal; 1.36% (active) in the test with CAKI-1 renal. Also, the growth with A498 renal was 50.3%; in the test on CCRF-CEM leukemia, -23.6% (active); in the test on MOLT-4 leukemia, -13.2% (active).

As to `Fc1ccc([C@@H]2CCNC[C@H]2COc2ccc3c(c2)OCO3)cc1`, the growth in the test on EKVX NSCLC is 77.3%; in the test on SN12C renal, 58.6%; with UO-31 renal, 40.4%; with TK-10 renal, 58.4%; with ACHN renal, 67%; in the test with CAKI-1 renal, 67%. The growth in the test on A498 renal was 86.1%; with CCRF-CEM leukemia, 60.6%; in the test on MOLT-4 leukemia, 68.3%.

`O=C(OC[C@H]1O[C@H](OC(=O)c2cc(O)c(O)c(OC(=O)c3cc(O)c(O)c(O)c3)c2)[C@H](OC(=O)c2cc(O)c(O)c(OC(=O)c3cc(O)c(O)c(O)c3)c2)[C@@H](OC(=O)c2cc(O)c(O)c(OC(=O)c3cc(O)c(O)c(O)c3)c2)[C@@H]1OC(=O)c1cc(O)c(O)c(OC(=O)c2cc(O)c(O)c(O)c2)c1)c1cc(O)c(O)c(OC(=O)c2cc(O)c(O)c(O)c2)c1`: the growth in the test on EKVX NSCLC was 37.4%; in the test with SN12C renal, 31.6%; with UO-31 renal, 22.1%; in the test with TK-10 renal, 43.4%; in the test with ACHN renal, 24.6%; in the test on CAKI-1 renal, 19.6%. In addition, the growth with A498 renal was 35.6%; in the test on CCRF-CEM leukemia, 24%; with MOLT-4 leukemia, 26.3%.

With `CC(=O)O[C@H]1C(=O)[C@@]2(C)C([C@H](OC(=O)c3ccccc3)[C@]3(O)C[C@H](OC(=O)[C@H](O)[C@@H](NC(=O)c4ccccc4)c4ccccc4)C(C)=C1C3(C)C)[C@]1(OC(C)=O)CO[C@@H]1C[C@@H]2O` (stereo partly drawn), the growth with EKVX NSCLC was 48.3%; in the test with SN12C renal, 38.1%; with UO-31 renal, 33.6%; in the test with TK-10 renal it was 20.6%; with ACHN renal, 41%; in the test with CAKI-1 renal it was 44.7%. Further, the values for the growth with A498 renal, in the test with CCRF-CEM leukemia and with MOLT-4 leukemia were 30.8%, 14% and 28.3%, respectively.

Consider `Cn1c(N)c(N=O)c(=O)[nH]c1=O`, for which the growth with EKVX NSCLC was 98%; in the test with SN12C renal, 101%; with UO-31 renal, 82.5%; in the test with TK-10 renal it was 101%; in the test on ACHN renal, 100%; in the test with CAKI-1 renal, 108%. The growth was 111% in the test on A498 renal, 91.1% in the test on CCRF-CEM leukemia, 96.3% in the test with MOLT-4 leukemia and 97.6% with SR leukemia.

Consider `N=c1ccn2c(n1)O[C@@H]1[C@@H](O)[C@H](CO)O[C@@H]12`, for which the growth with EKVX NSCLC is 98.8%; in the test on SN12C renal it was 54.3%; in the test on UO-31 renal, 15.5%; in the test on TK-10 renal it was 67.2%; with ACHN renal, 11.8%; with CAKI-1 renal, 55.3%. Also, the figures for the growth in the test on A498 renal, with CCRF-CEM leukemia and with MOLT-4 leukemia were 99.3%, 31.5% and 28.2%, respectively.

In the case of `COc1c(C)c2c(c(O)c1C/C=C(\C)CCC(=O)OCCN1CCOCC1)C(=O)OC2`, the growth was 46% with EKVX NSCLC; 24.1% with SN12C renal; 15.4% in the test on UO-31 renal; 27.1% with TK-10 renal; 27% in the test with ACHN renal; 5.19% (active) in the test on CAKI-1 renal. For the same molecule, the growth in the test with A498 renal is 30%; in the test with CCRF-CEM leukemia, 18.6%; in the test with MOLT-4 leukemia, 24.4%.

For the molecule `CCC(C)CC(CC)NCCN1CCN(C(CC)CC(C)CC)C1=S` (stereo not drawn), the growth with EKVX NSCLC was 23%; in the test with SN12C renal, 36.9%; with UO-31 renal, 41.4%; in the test with TK-10 renal, 58.5%; in the test on ACHN renal it was 52.4%; with CAKI-1 renal, 59.6%. Moreover, the results for the growth in the test with A498 renal, with CCRF-CEM leukemia and in the test on MOLT-4 leukemia were 61.9%, 24.3% and 38.5%, respectively.

On to `Cc1nc2c(O)cccc2cc1CO`, for which the growth in the test with EKVX NSCLC was 107%; with SN12C renal, 105%; with UO-31 renal, 103%; in the test on TK-10 renal it was 168%; in the test with ACHN renal, 110%; in the test on CAKI-1 renal, 104%. For the same molecule, the growth in the test with A498 renal is 131%; in the test with CCRF-CEM leukemia it was 107%; with MOLT-4 leukemia, 105%; in the test on SR leukemia, 67.7%.

`CC[C@@H]1OC(=O)[C@H](C)[C@@H](O[C@H]2C[C@@](C)(OC)[C@@H](O)[C@H](C)O2)[C@H](C)[C@@H](O[C@@H]2O[C@H](C)C[C@H](N(C)C)[C@H]2O)[C@](C)(O)C[C@@H](C)[C@@H]2N[C@@H](COCCOC)O[C@H]([C@H]2C)[C@]1(C)O`: the growth in the test with EKVX NSCLC was 102%; with SN12C renal it was 98.9%; in the test on UO-31 renal it was 81.5%; in the test on TK-10 renal it was 119%; with ACHN renal it was 102%; in the test with CAKI-1 renal it was 96.6%. Moreover, the growth was 119% in the test with A498 renal, 82.4% in the test on CCRF-CEM leukemia and 90.1% in the test on MOLT-4 leukemia.
